A short description of assay [1]: ATG_M_61_CIS: Attagene CIS-FACTORIAL HepG2 Assay for M61 Transcription Factor (Internal Marker) (AID 2282937). Particulars: HepG2 Attagene CIS-FACTORIAL M61 internal marker reporter; actives raise or lower the signal. Put shortly: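 Readout: fluorescent reporter mRNA fragments resolved by capillary electrophoresis after RT-PCR. Transiently transfected human HepG2 cells carried MRTU constructs reporting endogenous TF activity; 24 h chemical exposure; gain or loss of signal fitted relative to DMSO.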

A short description of assay [2]: ATG_EGR_CIS: Attagene CIS-FACTORIAL HepG2 Assay for human Early Growth Response 1 (EGR1) (AID 2282938). Particulars: HepG2 Attagene CIS-FACTORIAL EGR reporter mRNA; actives raise or lower the signal. Put shortly:
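Read-out: fluorescent reporter-mRNA fragments resolved by capillary electrophoresis after RT-PCR, 24 h post-dose in transiently transfected HepG2. Endogenous transcription-factor activity reported via cis-element-regulated reporter units; gain or loss fitted relative to DMSO.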

Assay [3] can be described thus: ATG_M_19_CIS: Attagene CIS-FACTORIAL HepG2 Assay for M19 Transcription Factor (Internal Marker) (AID 2282939). Particulars: HepG2 Attagene CIS-FACTORIAL M19 internal marker reporter; actives raise or lower the signal. The gist of the method:
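Internal marker readout, fitted in both directions against DMSO, from HepG2 cells carrying transfected cis-element reporter constructs; RT-PCR and capillary electrophoresis of reporter mRNA after 24 h exposure.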

The nature of assay [4]: ATG_ERE_CIS: Attagene CIS-FACTORIAL HepG2 Assay for Estrogen Response Element (ERE) (AID 2282940). Particulars: HepG2 ERE cis-reporter, Attagene RNA transcript; actives raise or lower the signal. The gist of the method:
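After 24 h compound treatment, RNA from transfected HepG2 cells was reverse-transcribed, reporter cDNA PCR-amplified, FAM-labelled, HpaI-cut and resolved by capillary electrophoresis. ERE-driven cis reporter transcripts reflect endogenous factors; gain or loss scored against DMSO.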

The nature of assay [5]: ATG_Ets_CIS: Attagene CIS-FACTORIAL HepG2 Assay for human Erythroblast Transformation Specific (ETS) (AID 2282941). The note with it: HepG2 ETS cis-reporter transcription, actives raise or lower the signal. Put shortly: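 After transient cis-reporter transfection, HepG2 cells receive test chemical for 24 h. Reporter mRNA levels, measured by RT-PCR and capillary electrophoresis fluorescence, are analysed bidirectionally relative to the DMSO baseline.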

Assay [6] has as its target Hepatocyte nuclear factor 3-beta (Homo sapiens) (UniProt Q9Y261). Nature of the assay: ATG_FoxA2_CIS: Attagene CIS-FACTORIAL HepG2 Assay for human Forkhead box A2 (FOXA2) (AID 2282942). The note with it: HepG2 cis-reporter transcription factor activity, 24 h; actives raise or lower the signal. Put shortly:
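Readout: fluorescent reporter transcripts resolved by capillary electrophoresis after RT-PCR. Transiently transfected HepG2, 24 h compound exposure, endogenous TF activity at cis promoter elements. Gain or loss of signal fitted relative to DMSO.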

Assay [7] is described as follows: ATG_FoxO_CIS: Attagene CIS-FACTORIAL HepG2 Assay for human Forkhead box O (FoxO) (AID 2282943). Particulars: HepG2 Attagene cis-reporter, FoxO element, mRNA; actives raise or lower the signal. The gist of the method:
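Read-out: fluorescence of 6-FAM-labelled reporter cDNA fragments resolved by capillary electrophoresis. Transiently transfected HepG2 cells were dosed for 24 h; activity fitted in both directions relative to DMSO controls.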

Assay [8] can be described thus: ATG_GATA_CIS: Attagene CIS-FACTORIAL HepG2 Assay for human GATA Binding Protein (AID 2282944). The note with it: HepG2 GATA cis-element reporter, Attagene multiplex mRNA; actives raise or lower the signal. The gist of the method: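 Reporter transcripts from a GATA cis-regulated unit, among multiplexed reporters in transfected HepG2 cells, were measured by RT-PCR with capillary electrophoresis after 24 h dosing. Induction or loss scored relative to DMSO.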

Assay [9] in a line: ATG_GLI_CIS: Attagene CIS-FACTORIAL HepG2 Assay for human Zinc Finger Protein GLI1 (AID 2282945). Particulars: HepG2, Attagene cis-factorial reporter mRNA, GLI element; actives raise or lower the signal. Put shortly:
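Transiently transfected HepG2 cells report endogenous transcription factor activity via cis-element-driven reporter units. After 24 h compound exposure, reporter mRNA was measured by RT-PCR with capillary electrophoresis; bidirectional fitting against DMSO baseline.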

A short description of assay [10]: ATG_GRE_CIS: Attagene CIS-FACTORIAL HepG2 Assay for human Glucocorticoid Response Elements (GRE) (AID 2282947). The note with it: HepG2 GRE cis-reporter, Attagene multiplex mRNA; actives raise or lower the signal. The gist of the method:
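Transiently transfected HepG2 cells carrying GRE cis-reporter units (endogenous TF activity) dosed 24 h; reporter mRNA quantified by RT-PCR, 6-FAM labelling, HpaI digestion and capillary electrophoresis. Bidirectional fit versus DMSO baseline.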

Assay [11] can be described thus: ATG_ISRE_CIS: Attagene CIS-FACTORIAL HepG2 Assay for human Interferon Regulatory Factor 1 (IRF1) binding to an Interferon-Stimulated Response Element (ISRE) (AID 2282948). Particulars: HepG2 ISRE cis-reporter (Attagene), mRNA transcription readout; actives raise or lower the signal. The gist of the method: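 Quantitation relies on labelled RT-PCR fragments separated by capillary electrophoresis. Human HepG2 cells bearing cis-promoter reporter constructs were treated 24 h; DMSO served as baseline for bidirectional fitting.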

Assay [12] can be described thus: ATG_M_32_CIS: Attagene CIS-FACTORIAL HepG2 Assay for M32 Transcription Factor (Internal Marker) (AID 2282949).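 Also: background control marker of the multiplexed CIS panel rather than a real target.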 The note with it: HepG2 Attagene cis-factorial M32 reporter, mRNA; actives raise or lower the signal. Put shortly: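 HepG2 cells transiently transfected with multiplexed cis-regulated reporter units, dosed 24 h. Reporter mRNA quantified by RT-PCR, 6-FAM labelling, HpaI digestion and capillary electrophoresis; bidirectional fit vs DMSO.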

The nature of assay [13]: ATG_M_06_CIS: Attagene CIS-FACTORIAL HepG2 Assay for M06 Transcription Factor (Internal Marker) (AID 2282950). Particulars: HepG2 Attagene CIS-FACTORIAL M06 internal marker reporter; actives raise or lower the signal. Put shortly: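 Serves as a background control readout. Transfected HepG2 exposed to compounds for 24 h, then reporter transcripts quantified by fluorescent RT-PCR and capillary electrophoresis. Both directions fitted against DMSO baseline.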

For assay [14], the target named is Hypoxia-inducible factor 1-alpha (Homo sapiens) (UniProt Q16665). Nature of the assay: ATG_HIF1a_CIS: Attagene CIS-FACTORIAL HepG2 Assay for human Hypoxia Inducible Factor 1 (HIF1A) (AID 2282951). Particulars: HepG2 Attagene cis-factorial HIF1a reporter transcription; actives raise or lower the signal. The gist of the method:
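RT-PCR/capillary electrophoresis fluorescence readout of reporter transcripts from endogenous-TF-driven cis elements in transfected HepG2 cells, 24 h exposure; activity fitted in both directions against DMSO controls.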

The target in assay [15] is Hepatocyte nuclear factor 6 (Homo sapiens) (UniProt Q9UBC0). Nature of the assay: ATG_HNF6_CIS: Attagene CIS-FACTORIAL HepG2 Assay for human Hepatocyte Nuclear Factor 6 (HNF6) (AID 2282952). The note with it: HepG2 Attagene cis-factorial HNF6 reporter transcription; actives raise or lower the signal. Put shortly: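 Multiplexed mRNA reporter assay in transfected HepG2; 24 h dosing; RT-PCR plus capillary electrophoresis fluorescence; DMSO-referenced bidirectional curve fitting.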
Chain of Hepatocyte nuclear factor 6 (Homo sapiens) (Q9UBC0 whole entry, looked up): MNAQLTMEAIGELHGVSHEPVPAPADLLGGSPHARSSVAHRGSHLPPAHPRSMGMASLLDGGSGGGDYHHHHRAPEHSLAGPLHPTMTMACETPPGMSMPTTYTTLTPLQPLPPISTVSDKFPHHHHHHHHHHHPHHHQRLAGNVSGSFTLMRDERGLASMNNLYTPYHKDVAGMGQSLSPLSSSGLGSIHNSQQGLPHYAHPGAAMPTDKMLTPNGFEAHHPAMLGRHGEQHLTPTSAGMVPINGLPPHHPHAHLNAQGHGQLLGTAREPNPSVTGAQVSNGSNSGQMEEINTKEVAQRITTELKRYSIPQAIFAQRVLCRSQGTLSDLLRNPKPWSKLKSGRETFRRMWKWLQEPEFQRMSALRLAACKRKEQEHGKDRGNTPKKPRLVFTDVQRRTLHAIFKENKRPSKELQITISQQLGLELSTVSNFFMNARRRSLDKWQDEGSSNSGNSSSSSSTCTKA

The target of assay [16] is Heat shock factor protein 1 (Homo sapiens) (UniProt Q00613). Nature of the assay: ATG_HSE_CIS: Attagene CIS-FACTORIAL HepG2 Assay for human Heat Shock Transcription Factor 1 (HSE) (AID 2282953). Particulars: HepG2 HSE cis-reporter, Attagene RNA transcription; actives raise or lower the signal. The gist of the method: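 Endogenous transcription factor activity in transiently transfected HepG2, read as reporter mRNA by RT-PCR with fluorescent capillary electrophoresis after 24 h. Gain or loss of signal fitted versus DMSO baseline.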
Chain of Heat shock factor protein 1 (Homo sapiens) (Q00613 whole entry, looked up): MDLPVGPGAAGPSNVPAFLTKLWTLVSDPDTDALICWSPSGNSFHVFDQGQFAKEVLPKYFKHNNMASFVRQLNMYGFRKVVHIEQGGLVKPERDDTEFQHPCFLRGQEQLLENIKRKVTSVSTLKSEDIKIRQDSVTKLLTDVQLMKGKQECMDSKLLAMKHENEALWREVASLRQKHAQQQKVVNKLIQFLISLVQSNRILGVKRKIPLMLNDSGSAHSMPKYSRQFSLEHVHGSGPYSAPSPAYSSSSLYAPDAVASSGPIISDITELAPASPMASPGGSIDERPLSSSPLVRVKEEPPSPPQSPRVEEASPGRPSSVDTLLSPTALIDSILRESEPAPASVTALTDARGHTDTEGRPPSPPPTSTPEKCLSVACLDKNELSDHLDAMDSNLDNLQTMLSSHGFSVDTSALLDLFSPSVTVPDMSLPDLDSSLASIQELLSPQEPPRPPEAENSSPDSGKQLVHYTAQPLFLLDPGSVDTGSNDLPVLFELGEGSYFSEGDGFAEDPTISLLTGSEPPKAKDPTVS

Assay [17] in a line: ATG_MRE_CIS: Attagene CIS-FACTORIAL HepG2 Assay for human Metal Responsive Element (MRE) (AID 2282954). Particulars: HepG2 MRE cis-reporter transcription, Attagene multiplex; actives raise or lower the signal. The gist of the method:
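HepG2 cells transiently transfected with cis-element-driven reporter units; mRNA measured 24 h after dosing. Reporter transcripts quantified by RT-PCR, FAM labelling, HpaI digestion and capillary electrophoresis; bidirectional fit versus DMSO.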

Assay [18] can be described thus: ATG_PBREM_CIS: Attagene CIS-FACTORIAL HepG2 Assay for human Phenobarbital-responsive Enhancer Module (PBREM) (AID 2282955). The note with it: HepG2 PBREM cis-reporter, Attagene multiplexed transcription; actives raise or lower the signal. The gist of the method:
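Reporter mRNA read by RT-PCR, 6-FAM primer extension, HpaI digestion and capillary electrophoresis. Transfected HepG2 cells, 24 h compound exposure. Gain or loss of signal fitted bidirectionally relative to DMSO baseline.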

The target of assay [19] is Bile acid receptor (Homo sapiens) (UniProt Q96RI1). Nature of the assay: ATG_IR1_CIS: Attagene CIS-FACTORIAL HepG2 Assay for human Nuclear Receptor Subfamily 1 Group H Member 4 (NR1H4), IR1 submotif (AID 2282946). Particulars: IR1 reporter transcription, actives raise or lower the signal. Put shortly: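 HepG2 cells transiently transfected with multiple cis-promoter-driven reporter units to measure endogenous transcription factor activity; 24 h exposure. Reporter mRNA read by RT-PCR, FAM labelling, HpaI digestion and capillary electrophoresis. Bidirectional fit versus DMSO.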
Chain of Bile acid receptor (Homo sapiens) (Q96RI1 whole entry, looked up): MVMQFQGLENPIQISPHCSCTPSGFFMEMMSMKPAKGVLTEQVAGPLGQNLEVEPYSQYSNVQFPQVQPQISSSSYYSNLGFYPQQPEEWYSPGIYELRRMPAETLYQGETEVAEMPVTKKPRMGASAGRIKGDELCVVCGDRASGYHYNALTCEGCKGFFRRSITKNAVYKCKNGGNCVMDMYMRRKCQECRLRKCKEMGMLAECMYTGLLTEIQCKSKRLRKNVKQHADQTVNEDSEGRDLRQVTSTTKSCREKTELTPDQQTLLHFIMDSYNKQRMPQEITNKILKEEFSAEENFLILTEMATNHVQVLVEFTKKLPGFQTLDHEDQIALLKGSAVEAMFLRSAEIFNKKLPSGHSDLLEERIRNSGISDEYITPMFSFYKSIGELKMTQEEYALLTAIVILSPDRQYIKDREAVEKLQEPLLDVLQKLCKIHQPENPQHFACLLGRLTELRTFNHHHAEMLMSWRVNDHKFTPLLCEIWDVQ

The source made the active and inactive calls. The calls were made as follows: active = hit-call score of the fitted dose curve at least 0.9, where 1 is the maximum; inactive = score below 0.9.

Chain of Hypoxia-inducible factor 1-alpha (Homo sapiens) (Q16665 whole entry, looked up): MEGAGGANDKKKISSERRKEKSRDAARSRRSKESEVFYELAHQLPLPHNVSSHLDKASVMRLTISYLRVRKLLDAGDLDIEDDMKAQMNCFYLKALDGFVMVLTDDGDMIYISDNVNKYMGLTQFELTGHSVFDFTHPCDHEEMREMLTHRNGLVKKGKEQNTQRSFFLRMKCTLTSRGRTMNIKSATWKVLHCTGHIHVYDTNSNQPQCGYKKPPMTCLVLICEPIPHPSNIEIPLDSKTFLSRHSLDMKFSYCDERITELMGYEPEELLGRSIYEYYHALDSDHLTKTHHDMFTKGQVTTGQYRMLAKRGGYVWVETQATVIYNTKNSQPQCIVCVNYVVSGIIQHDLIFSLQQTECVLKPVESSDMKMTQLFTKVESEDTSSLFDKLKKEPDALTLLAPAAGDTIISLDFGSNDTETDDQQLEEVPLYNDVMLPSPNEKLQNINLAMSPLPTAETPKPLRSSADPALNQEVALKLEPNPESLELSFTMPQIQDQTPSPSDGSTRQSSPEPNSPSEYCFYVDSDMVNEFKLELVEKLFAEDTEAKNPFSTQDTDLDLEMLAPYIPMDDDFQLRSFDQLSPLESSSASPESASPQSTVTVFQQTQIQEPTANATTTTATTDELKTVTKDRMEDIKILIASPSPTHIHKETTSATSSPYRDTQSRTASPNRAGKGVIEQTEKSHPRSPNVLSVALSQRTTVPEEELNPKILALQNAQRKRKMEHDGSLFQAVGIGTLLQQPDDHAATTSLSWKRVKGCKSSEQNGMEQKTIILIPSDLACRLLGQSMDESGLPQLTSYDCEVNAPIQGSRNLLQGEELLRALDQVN
Chain of Hepatocyte nuclear factor 3-beta (Homo sapiens) (Q9Y261 whole entry, looked up): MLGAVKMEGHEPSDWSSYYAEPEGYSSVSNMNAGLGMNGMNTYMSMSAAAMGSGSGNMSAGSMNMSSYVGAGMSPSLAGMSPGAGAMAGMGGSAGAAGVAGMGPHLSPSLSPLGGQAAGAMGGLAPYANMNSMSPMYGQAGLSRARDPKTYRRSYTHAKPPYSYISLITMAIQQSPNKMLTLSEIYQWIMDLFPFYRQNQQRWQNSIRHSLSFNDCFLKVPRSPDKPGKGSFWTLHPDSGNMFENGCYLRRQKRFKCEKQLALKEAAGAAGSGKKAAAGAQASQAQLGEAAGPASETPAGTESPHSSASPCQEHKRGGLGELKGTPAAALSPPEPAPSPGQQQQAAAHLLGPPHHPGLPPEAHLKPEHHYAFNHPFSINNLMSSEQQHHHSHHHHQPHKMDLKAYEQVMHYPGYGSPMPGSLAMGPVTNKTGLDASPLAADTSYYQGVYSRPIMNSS

For the molecule `CC(C)=CCCC(C)=CC=O`, the call in [1], in assay [3], in assay [5], in [6], in assay [7] and in assay [8] was inactive. For the same molecule, the outcome in [9], in assay [10], in assay [11], in assay [12], in assay [13] and in [15] was inactive. The call in assay [16] and in [18] was inactive. The AC50 in assay [2], in assay [4], in assay [14] and in assay [17] was 100 µM (active) throughout.
As to `CCOCCO`, the outcome in assay [1], in [2], in [3], in assay [5], in assay [6] and in [7] was inactive. In addition, the molecule was called inactive in assay [8], in [9], in [19], in [10], in assay [11] and in [12]. The molecule was classed as inactive in assay [13], in [14], in [15], in assay [16], in [17] and in assay [18].
Regarding `CC(C)CC(C)(O)C#CC(C)(O)CC(C)C` (stereo not given), the molecule was classed as inactive in assay [1], in assay [2], in [3], in assay [5], in assay [6] and in assay [7]. In addition, the call in assay [8], in assay [9], in assay [10], in assay [11], in assay [12] and in assay [13] was inactive. The molecule was classed as inactive in assay [14], in assay [15], in assay [16], in assay [17] and in [18].
In the case of `CC(C)=CCCC(C)CCO` (stereo not given), the call in [1], in assay [2], in assay [3], in assay [5], in assay [6] and in assay [7] was inactive. In addition, the outcome in [8], in assay [9], in assay [11], in assay [13], in assay [15] and in [16] was inactive. For the same molecule, the molecule was called inactive in assay [17]. Moreover, the values for the AC50 in assay [4] and in assay [14] were 65.7 µM (active) and 178 µM (active), respectively.
As for `CC[C@H]1OC(=O)[C@H](C)[C@@H](O[C@H]2C[C@@](C)(OC)[C@@H](O)[C@H](C)O2)[C@H](C)[C@@H](O[C@@H]2O[C@H](C)C[C@H](N(C)C)[C@H]2O)[C@](C)(O)C[C@@H](C)C(=O)[C@H](C)[C@@H](O)[C@]1(C)O`, the molecule was called inactive in assay [1], in assay [2], in [3], in [5], in assay [6] and in assay [7]. Besides, the molecule was called inactive in assay [8], in [9], in [11], in assay [12], in assay [13] and in [15]. Further, the result in assay [16], in assay [17] and in [18] was inactive.
For the molecule `CCCCCCCCCCCCCCCO`, the molecule was called inactive in assay [1], in assay [2], in [3], in assay [5], in assay [6] and in [8]. Also, the molecule was classed as inactive in assay [9], in assay [11], in assay [13], in assay [14], in [15] and in assay [16]. The outcome in assay [17] was inactive. Further, the figures for the AC50 in [7] and in [19] were 175 µM (active) and 41.3 µM (active), respectively.
Consider `O=C1OC(=O)C2C3C=CC(C3)C12` (stereo not given), for which the molecule was classed as inactive in assay [1], in [2], in assay [3], in assay [5], in assay [6] and in [7]. Moreover, the molecule was called inactive in assay [8], in assay [9], in assay [11], in assay [12], in assay [13] and in assay [14]. Moreover, the result in assay [15], in assay [16] and in assay [17] was inactive.
Turning to `COC(=O)CC(=O)OC`, the molecule was called inactive in [1], in assay [2], in assay [3], in assay [4], in assay [5] and in assay [6]. The call in assay [7], in [8], in assay [9], in assay [10], in [11] and in [13] was inactive. The outcome in assay [14], in assay [15], in assay [16], in assay [17] and in assay [18] was inactive.

(Values after PubChem BioAssay (EPA / NIEHS).)
